Screening data deposited in PubChem BioAssay by several laboratories.
NPR1 activator: GC-A (human) enzyme activation. 0.14% of 370,000 active. HEK293 GC-A cells, cGMP TR-FRET, EC30 ANP; 0% at EC30 ANP, 100% saturating ANP. P16066. activation, % at 10 µM; in the data active = activation above about 40%
NPR2 activator: GC-B (human) receptor activation; HEK293-GC-B cells, CNP EC30, cGMP TR-FRET; 0% at EC30 CNP, 100% saturating CNP; 0.11% of 370,000 active; activation, % at 10 µM; P20594;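 active = activation at 10 µM reaching about 35% in either raw or pattern-adjusted values, limit read from the data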
PG9 binder: PG9 antibody binding by small molecule; TR-FRET gp120-PG9 antibody binding; 0.43% of 360,000 active; AID 624416; inhibition, % at 6.7 µM; in the data active = inhibition above about 8.5%
V-ATPase pHluor: regulators of yeast V-ATPase proton transport. S. cerevisiae, pHLuorin cytosolic pH fluorescence. response, % at 10 µM. 0.37% of 350,000 active. AID 504577; in the data active = response mostly above about 7.3%, no sharp cut-off; inactive = mostly below about 5.4%; note: actives read high
Rev-erbA mod: modulates human Rev-erb alpha binding to DNA; AID 1259318; 0.79% of 370,000 active; P20393; Rev-erbα–FITC-DNA binding, fluorescence polarization, 90 min; activity, % at 10 µM;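 active = activity above about 14%, limit read from the data; passing the limit was not always enough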;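 note: 0% = DMSO wells with 35 nM protein and 100% = DMSO wells with 750 nM protein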
Rev-erbA confirm: Rev-erb alpha (human) modulation, hit confirmation; shares compounds with Rev-erbA mod; Rev-erb alpha FITC-DNA binding, fluorescence polarization, 90 min; activation, % at 25 µM; 61% of 3,000 active; AID 1259319;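 active = activation at or above a set limit, or at least 3 SD above the negative control mean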;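 note: 0% = 35 nM protein with DMSO and 100% = 750 nM protein high control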
RORg DNA counter: affects RORgamma DNA binding in a Rev-erb alpha counter-screen; shares compounds with Rev-erbA mod; purified RORgamma protein-FITC-DNA binding, fluorescence polarization; IC50, µM; 8% of 910 active;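 active = Compounds whose fitted half-maximal concentration for disrupting protein-DNA binding is below 10 micromolar; the record names Rev-erb in its text, so the target is in doubt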
The depositor's hits bear a star; i = inactive; . = no result shown. In the library only some 1.6% were active in any assay of this set; here they are far more common.

SMILES	NPR1 activator	NPR2 activator	PG9 binder	V-ATPase pHluor	Rev-erbA mod	Rev-erbA confirm	others
CCOc1ccc(CCNC(=O)c2cc3sccc3n2CC)cc1OC	-1	3	.	.	5	.
Fc1cccc(CSc2ncnc3c2oc2ccccc23)c1	1	-7	-1	-5	122*	154*	RORg DNA counter=6.3*
COc1ccc(C(=O)CN2C(=O)NC3(CCCc4ccccc43)C2=O)c(OC)c1 (stereo unspecified)	2	-1	2	1	23*	10
CC(C)c1cc(C(=O)N(C2CCCCC2)C2CCCCC2)no1	-2	-2	.	.	-4	.
COc1ccc2c(c1)CCCN2C(=O)C1CCCN(S(=O)(=O)c2cccc3cccnc23)C1 (stereo unspecified)	-2	-7	.	.	-3	.
Cc1cccc(N2CCN(c3ccc4cc(S(=O)(=O)N5CCCCC5)ccc4n3)CC2)c1C	1	11	-1	0	101*	50*	RORg DNA counter=>40
O=C(Cn1c(=O)n(CC2CCCO2)c(=O)c2ccccc21)c1ccc(Cl)c(Cl)c1 (stereo unspecified)	1	-1	5	-3	27*	24*
Cc1ccccc1-c1nnn(CC(=O)NCc2ccc3c(c2)OCO3)n1	-4	4	1	4	0	.
COc1ccc(CC(=O)Nc2cc(C)c3c(=O)oc4ccccc4c3n2)cc1	4	0	0	2	41*	32*	RORg DNA counter=>40
CCOC(=O)c1cc(-c2ccccc2)sc1NC(=O)CN1C(=O)NC(CC)(c2ccccc2)C1=O (stereo unspecified)	3	2	7	-2	47*	31*
Nc1c2c(=O)oc(-c3ccccc3)cc2nn1-c1ccccc1	-33	-13	1	4	-2	.
O=C(NC1CCCCN(Cc2cccc(C(F)(F)F)c2)C1=O)c1cccc(F)c1 (stereo unspecified)	3	-8	.	.	2	.
COc1ccc(NC(=O)c2cc(-c3ccc4c(c3)OCO4)on2)cc1	-1	3	-2	6	33*	1
CCC[C@H]1[C@@H](OC(=O)N2CCN(c3ccccc3)CC2)CC[C@@]23CCCN2C(=O)CCC[C@@H]13	-4	-5	.	.	4	.
N#CCCn1cc(/C=C(\C#N)c2nc3ccccc3s2)c(-c2ccc(F)cc2)n1	-1	62*	-2	0	45*	35*
CCN(c1ccc(NC(=O)COC(=O)c2cc3ccccc3oc2=O)cc1)C(C)C	0	-6	-3	0	0	.
O=C(Nc1ccc2oc(-c3ccc(F)cc3)nc2c1)c1ccccc1F	6	3	6	.	41*	25*
COc1ccc2oc(C(=O)Nc3cccc(S(=O)(=O)N4CCOCC4)c3)c(C)c2c1	0	2	0	-4	6	.
CNc1nc2c(-c3ccc(Cl)cc3)nnn2c2ccccc12	23	4	2	-2	18*	16
CCCNS(=O)(=O)c1ccc2c(c1)n(C)c(=O)n2C	-1	2	-3	-3	-1	.
CCOC(=O)Cc1csc(NC(=O)CSc2nc(-c3ccccc3)c(C#N)c(=O)[nH]2)n1	3	4	0	1	-1	.
CCc1ccc(-c2cc3c(=O)n(CC(=O)N4CCCC4)nc(C)n3n2)cc1	4	1	-1	8	49*	20*
CCOC(=O)N1CCC(NC(=O)c2ccc3c(c2)N=C(CC)c2ccccc2S3)CC1	5	2	0	1	-8	.
Cc1cc(C)nc(NC(=S)Nc2cccc(Cl)c2Cl)c1	3	-1	2	3	63*	5
CCCn1nnc(NC(=O)c2ccc(Cl)cc2Cl)n1	1	3	-1	-1	0	.
Cc1nc(SCc2ccc(F)cc2)c2oc3ccccc3c2n1	-3	1	-1	-2	2	.
C=CCN1C(=O)[C@H](CC(=O)NCc2ccccc2)[C@@]2(C(=O)OCC)CCCC=C12	-1	2	.	.	2	.
